This note sets out measurements from PubChem BioAssay.

SMILES strings stand for the structures. Calls of active or inactive are those of the source.

Assay [1] has as its system Plasmodium falciparum Sir2 (PF13_0152, Sir2A). Put plainly: Plasmodium falciparum Sir2A binding compounds – biochemical, small-molecule microarray, 635 nm fluorescence, primary screen (AID 1098).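 Note: score merges spot fluorescence intensity with its signal-to-noise ratio.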 The note with it: fluorescence 635 nm, higher = more signal.
The nature of assay [2]: probe aDKK1 binding to arrayed compounds – biochemical, biotinylated probe, 635/667 nm fluorescence, primary screen (AID 1099).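 Note: score merges 667nm spot fluorescence with signal to noise across triplicate slides.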 The following applies: small-molecule microarray, higher = more signal.
Assay [3] in a line: probe aCHRDL2 binding to arrayed compounds – biochemical, biotinylated probe, 635/667 nm fluorescence, primary screen (AID 1100). The note with it: small-molecule microarray, higher = more signal.
The nature of assay [4]: change in splice reporter luminescence, either direction, cell-based, HEK293, spliceosome inhibition project, primary screen (AID 1101).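 Note: HEK293 cells carrying a splicing-competent luciferase reporter gene; test concentration not given here.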 The note with it: HEK293 splicing luciferase reporter, 24 h, higher = more signal, called active from +8 up or from −8 down. Background: A reporter such as luciferase makes a cellular process visible.
The target of assay [5] is Fibroblast growth factor 10 (Homo sapiens) (UniProt O15520). The assay is described as follows: compounds binding fibroblast growth factor 10 – biochemical, small-molecule microarray, 635 nm fluorescence, primary screen (AID 1102). The note with it: FGF10 binding, fluorescence 635 nm, higher = more signal.
Chain of Fibroblast growth factor 10 (Homo sapiens) (O15520 whole entry, looked up): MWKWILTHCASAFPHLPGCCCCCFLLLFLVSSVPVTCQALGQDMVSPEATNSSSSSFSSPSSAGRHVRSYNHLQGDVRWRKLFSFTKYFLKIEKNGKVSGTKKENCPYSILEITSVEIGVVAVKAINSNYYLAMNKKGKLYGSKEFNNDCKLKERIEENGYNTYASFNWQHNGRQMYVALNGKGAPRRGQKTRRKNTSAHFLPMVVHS
The test system of assay [6] is glycogen synthase kinase-3 (GSK3A per assay name; protocol says GSK3B). Put plainly: compounds binding glycogen synthase kinase-3 – biochemical, small-molecule microarray, 635 nm fluorescence, GSK3A, primary screen (AID 1103). Note: the record names both GSK3A and GSK3B. The following applies: fluorescence 635 nm, higher = more signal.
Assay [7] has as its target Epidermal growth factor receptor (Homo sapiens) (UniProt P00533). Put plainly: compounds binding epidermal growth factor receptor – biochemical, small-molecule microarray, 635 nm fluorescence, primary screen (AID 1104).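 Note: score merges 667 nm emission intensity with spot signal to noise over triplicate slides.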 The note with it: EGFR binding, higher = more signal.
Assay [8] has as its target Follistatin-related protein 3 (Homo sapiens) (UniProt O95633). The assay is described as follows: compounds binding follistatin-related protein 3 – biochemical, small-molecule microarray, 635 nm fluorescence, primary screen (AID 1105).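 Note: score merges emission near 667 nm and signal to noise per printed spot across three slides.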 The following applies: FSTL3 binding, higher = more signal.
Assay [9] addresses Dickkopf-related protein 1 (Homo sapiens) (UniProt O94907). The assay is described as follows: small molecules binding DKK1 protein – biochemical, small-molecule microarray, 635 nm fluorescence scan, primary screen (AID 1106).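 Note: score merges emission near 667 nm with signal to noise over three replicate slides.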 The following applies: higher = more signal.
For assay [10], the system named is Inhibin beta A chain (activin A). The assay is described as follows: small molecules binding activin A – biochemical, small-molecule microarray, 635 nm fluorescence scan, primary screen (AID 1107).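 Note: mouse activin A protein probed at 4.33 µg/mL on printed slides; score merges bound-protein fluorescence near 667 nm with spot signal-to-noise.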 The note with it: INHBA, higher = more signal.
Assay [11] concerns Human papillomavirus type 1a protein E7 (residues 44-93). The assay is described as follows: small molecules binding HPV E7 44-93 – biochemical, small-molecule microarray, residues 44-93, 635 nm fluorescence, primary screen (AID 1108).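 Note: E7 fragment applied at 1 µg/mL in TBST for 1 h at 4 C; score combines spot fluorescence with its signal to noise ratio.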 The following applies: fluorescence 635 nm, higher = more signal.
A short description of assay [12]: hepatitis C replication reporter changes, two-sided – Huh7 cells, luciferase reporter, HCV replication inhibitor project, primary screen (AID 1109).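 Note: huh7 hepatoma cells harbouring a luciferase neomycin HCV replicon reporter; luciferase luminescence as measure of HCV replicon replication; test concentration not given here.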 The note with it: Huh7 HCV replicon luciferase reporter, 48 h; higher = more signal.
The target of assay [13] is Left-right determination factor 2 (Homo sapiens) (UniProt O00292). Put plainly: small molecules binding LEFTY2 protein – biochemical, small-molecule microarray, 635 nm fluorescence scan, primary screen (AID 1110). The note with it: higher = more signal.
Chain of Left-right determination factor 2 (Homo sapiens) (O00292 whole entry, looked up): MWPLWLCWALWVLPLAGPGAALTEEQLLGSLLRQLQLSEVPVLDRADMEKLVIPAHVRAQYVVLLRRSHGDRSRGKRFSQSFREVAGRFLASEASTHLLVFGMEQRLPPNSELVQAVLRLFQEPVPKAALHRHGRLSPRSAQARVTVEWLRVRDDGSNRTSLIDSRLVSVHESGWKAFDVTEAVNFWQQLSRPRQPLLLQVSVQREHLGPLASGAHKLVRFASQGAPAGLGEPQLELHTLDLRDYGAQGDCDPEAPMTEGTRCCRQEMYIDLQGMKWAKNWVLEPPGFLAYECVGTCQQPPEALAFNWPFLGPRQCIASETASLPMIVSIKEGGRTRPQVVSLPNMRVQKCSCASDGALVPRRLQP
For assay [14], the target named is Calmodulin-1 (Homo sapiens) (UniProt P0DP23). The assay is described as follows: small molecules binding calmodulin-1 with EGTA – biochemical, small-molecule microarray, Cy5-labelled CALM1, profiling panel (AID 1111).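 Note: labelled calmodulin applied in Tris saline Tween buffer holding calcium plus EGTA and DTT.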 The note with it: Cy5-CALM1 binding fluorescence, higher = more signal.
The target is the same in assay [15]. The assay is described as follows: small molecules binding Ca-loaded calmodulin-1 – biochemical, small-molecule microarray, Cy5-labelled CALM1, plus calcium, artefact control for SMM control-protein annotation, profiling panel (AID 1112).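 Note: score merges spot fluorescence with signal to noise from triplicate slides.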 The following applies: Cy5-CALM1 binding fluorescence, higher = more signal.
Assay [16] in a line: probe aWnt5a binding to arrayed compounds – biochemical, biotinylated probe, 635/667 nm fluorescence, primary screen (AID 1113).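 Note: score merges 667 nm fluorescence intensity with signal-to-noise per printed feature.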 The note with it: small-molecule microarray, higher = more signal.
Assay [17] is described as follows: probe aShh binding to arrayed compounds – biochemical, biotinylated probe, 635/667 nm fluorescence, primary screen (AID 1114).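 Note: probe is biotin-labelled aShh protein from a stem cell growth factor screen; measures binding of labelled protein to compounds printed on the slide; score merges feature fluorescence at 667 nm with signal-to-noise.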 The following applies: small-molecule microarray, higher = more signal.
Assay [18] is described as follows: probe aNog binding to arrayed compounds – biochemical, biotinylated probe, 635/667 nm fluorescence, primary screen (AID 1115).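 Note: probe is biotinylated aNog protein used at 0.15 µg/mL for 1 h at 4 C; z-score combines 667 nm fluorescence of each spot with its signal to noise.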 The following applies: small-molecule microarray, higher = more signal.
Assay [19] deals with Torsin-1A-interacting protein 1 (Homo sapiens) (UniProt Q5JTV8). Put plainly: compound microarray binding of lysate hLAP1 – cell lysate, small-molecule microarray, COS7 lysate, 635/667 nm fluorescence, primary screen (AID 1116). The note with it: 635 nm fluorescence, higher = more signal.
Chain of Torsin-1A-interacting protein 1 (Homo sapiens) (Q5JTV8 whole entry, looked up): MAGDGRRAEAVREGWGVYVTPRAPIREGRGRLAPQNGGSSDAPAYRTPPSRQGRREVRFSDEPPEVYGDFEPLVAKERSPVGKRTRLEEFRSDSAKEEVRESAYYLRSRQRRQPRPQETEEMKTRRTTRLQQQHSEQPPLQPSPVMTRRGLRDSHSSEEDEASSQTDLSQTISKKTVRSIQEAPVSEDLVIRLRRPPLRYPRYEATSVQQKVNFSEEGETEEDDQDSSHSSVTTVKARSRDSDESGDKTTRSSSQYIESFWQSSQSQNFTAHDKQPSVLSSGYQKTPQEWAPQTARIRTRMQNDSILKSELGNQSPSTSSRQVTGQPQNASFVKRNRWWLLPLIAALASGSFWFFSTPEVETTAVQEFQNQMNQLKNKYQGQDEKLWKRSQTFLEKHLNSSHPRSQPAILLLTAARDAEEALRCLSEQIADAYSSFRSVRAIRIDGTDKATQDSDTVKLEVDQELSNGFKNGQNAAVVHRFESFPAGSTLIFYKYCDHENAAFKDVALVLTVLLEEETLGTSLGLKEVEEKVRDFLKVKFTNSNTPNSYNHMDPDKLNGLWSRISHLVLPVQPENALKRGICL
In assay [20] the target is Alpha-bungarotoxin (Bungarus multicinctus) (UniProt P60615). The assay is described as follows: compounds binding labelled alpha-BTX control protein – biochemical, small-molecule microarray, Alexa647 label, 635/667 nm fluorescence, artefact control for SMM control protein annotation, profiling panel (AID 1117). The note with it: alpha-BTX-A647 binding fluorescence, higher = more signal.
Chain of Alpha-bungarotoxin (Bungarus multicinctus) (P60615 whole entry, looked up): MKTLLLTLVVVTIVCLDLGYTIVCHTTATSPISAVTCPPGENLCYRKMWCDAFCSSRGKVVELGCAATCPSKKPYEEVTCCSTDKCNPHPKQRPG

Chain of Epidermal growth factor receptor (Homo sapiens) (P00533 whole entry, looked up): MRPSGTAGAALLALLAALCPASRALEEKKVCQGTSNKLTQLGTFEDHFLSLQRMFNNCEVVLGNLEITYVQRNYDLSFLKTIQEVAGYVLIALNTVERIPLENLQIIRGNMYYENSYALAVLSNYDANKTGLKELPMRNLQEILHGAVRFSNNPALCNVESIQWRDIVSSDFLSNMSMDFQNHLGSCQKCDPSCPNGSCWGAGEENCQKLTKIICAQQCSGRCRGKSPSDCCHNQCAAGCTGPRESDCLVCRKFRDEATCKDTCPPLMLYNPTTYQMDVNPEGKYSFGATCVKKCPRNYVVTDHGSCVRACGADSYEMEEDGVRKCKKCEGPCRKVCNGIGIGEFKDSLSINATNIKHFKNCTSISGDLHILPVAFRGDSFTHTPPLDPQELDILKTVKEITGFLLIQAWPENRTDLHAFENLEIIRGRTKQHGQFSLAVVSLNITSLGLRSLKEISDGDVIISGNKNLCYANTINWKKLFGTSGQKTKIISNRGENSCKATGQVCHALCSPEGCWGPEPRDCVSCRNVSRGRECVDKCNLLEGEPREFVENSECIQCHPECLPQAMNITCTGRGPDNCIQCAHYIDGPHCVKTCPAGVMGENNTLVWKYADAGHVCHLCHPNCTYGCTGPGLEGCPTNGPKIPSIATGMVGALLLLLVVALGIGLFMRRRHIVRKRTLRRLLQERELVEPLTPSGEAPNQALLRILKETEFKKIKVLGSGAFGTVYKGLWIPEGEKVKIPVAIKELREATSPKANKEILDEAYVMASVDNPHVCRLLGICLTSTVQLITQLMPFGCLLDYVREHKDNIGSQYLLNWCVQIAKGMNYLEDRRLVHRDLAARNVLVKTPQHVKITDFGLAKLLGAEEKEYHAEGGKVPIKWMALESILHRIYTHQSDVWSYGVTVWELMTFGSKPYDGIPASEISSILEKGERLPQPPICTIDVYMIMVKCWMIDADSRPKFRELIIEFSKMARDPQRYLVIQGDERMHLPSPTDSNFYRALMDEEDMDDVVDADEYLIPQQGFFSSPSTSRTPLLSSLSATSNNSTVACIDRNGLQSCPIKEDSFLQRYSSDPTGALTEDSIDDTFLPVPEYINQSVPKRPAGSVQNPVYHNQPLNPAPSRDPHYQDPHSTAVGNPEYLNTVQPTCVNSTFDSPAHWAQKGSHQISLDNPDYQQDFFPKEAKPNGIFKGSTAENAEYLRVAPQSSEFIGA
Chain of Dickkopf-related protein 1 (Homo sapiens) (O94907 whole entry, looked up): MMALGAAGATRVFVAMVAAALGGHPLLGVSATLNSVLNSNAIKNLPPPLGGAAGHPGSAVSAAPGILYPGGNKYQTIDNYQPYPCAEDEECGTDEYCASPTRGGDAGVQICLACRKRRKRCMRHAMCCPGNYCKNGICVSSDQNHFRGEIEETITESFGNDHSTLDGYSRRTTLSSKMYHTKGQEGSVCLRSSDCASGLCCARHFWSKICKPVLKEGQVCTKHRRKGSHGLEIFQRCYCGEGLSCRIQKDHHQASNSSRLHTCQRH
Chain of Follistatin-related protein 3 (Homo sapiens) (O95633 whole entry, looked up): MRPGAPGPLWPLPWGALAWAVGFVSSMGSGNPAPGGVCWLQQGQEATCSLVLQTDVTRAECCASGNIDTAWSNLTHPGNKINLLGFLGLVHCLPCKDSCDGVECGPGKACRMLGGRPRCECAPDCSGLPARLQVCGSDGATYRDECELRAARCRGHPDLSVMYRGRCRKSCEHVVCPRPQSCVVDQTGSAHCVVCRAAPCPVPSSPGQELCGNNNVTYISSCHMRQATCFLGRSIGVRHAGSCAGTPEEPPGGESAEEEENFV

Turning to `COC(=O)[C@@]1(Cc2ccc(OC)cc2)[C@H]2c3cc(C(=O)N(C)C)n(Cc4ccccn4)c3C[C@H]2CN1C(=O)c1ccccc1`, the composite z-score is 1.04 in [1]; 1.2 in [2]; 1.36 in [3]; -0.024 in [5]; -0.305 in assay [6]; -0.627 in assay [7]. In addition, the composite z-score in assay [8] was -0.317; in [9], -0.659; in [10] it was -1.71; in [11], -0.0851; in [13], -0.479; in assay [14] it was 2.86. The composite z-score is 1.41 in [15]; 0.0859 in [16]; 0.645 in assay [17]; 1.86 in [18]; 3.05 in assay [19]; 1.13 in assay [20]. For the same compound, the values for the z-score in assay [4] and in assay [12] were -1.71 (inactive) and -0.741, respectively.

`C=C(CCCC)/C(=C/C[C@H](OC(=O)c1ccncc1)c1ccccc1OCCO)c1cnc2ccccc2c1`: the composite z-score in assay [1] was 0.869; in assay [2] it was -0.037; in [3], -0.286; in assay [5], 1.08; in assay [6], 0.898; in assay [7], 0.591. The composite z-score in assay [8] stood at 1.49; in assay [9], 0.472; in assay [10], 1.66; in [11] it was 1.13; in assay [13], 0.274; in [14] it was 0.154. Also, the composite z-score in assay [15] is -0.666; in [16] it was -0.096; in assay [17] it was -0.0977; in [18], -0.0428; in [19] it was 0.634; in assay [20] it was 0.527. Besides, the z-score in [4] is -0.292 (inactive); in assay [12] it was -2.82.

For `C=C(CCCC)C(=O)CC[C@@H](OC(=O)c1ccccc1-c1ccccc1C(=O)O)c1ccc(OCCO)cc1`, the composite z-score in assay [1] is 1.19; in assay [2], -0.0379; in [3] it was 0.0075; in assay [5], 0.969; in [6], 0.585; in assay [7] it was -0.181. The composite z-score in [8] was 0.668; in [9], 0.55; in assay [10] it was 1.42; in assay [11], -0.65; in [13], 0.744; in [14] it was -0.487. Further, the composite z-score in assay [15] was -0.559; in assay [16] it was -0.096; in assay [17] it was 0.0278; in assay [18], 0.094; in assay [19], 0.881; in assay [20], 1.05. Besides, the z-score in assay [4] was 0.962 (inactive); in assay [12], -2.71.

Turning to `COc1cc2c(cc1OC)CN(C(=O)[C@H]1[C@@H]3C(=O)O[C@@H](c4ccccc4)[C@@H](c4ccccc4)N3[C@@H](c3ccc(O)cc3)[C@]13C(=O)Nc1ccc(C#CCCO)cc13)CC2`, the composite z-score was 0.957 in [1]; 0.0325 in assay [2]; 0.481 in [3]; 0.398 in [5]; 0.0837 in assay [6]; -0.0179 in assay [7]. In addition, the composite z-score was 0.249 in assay [8]; -0.0546 in assay [9]; 0.224 in [10]; 1.4 in assay [11]; -0.0265 in assay [13]; 0.382 in assay [14]. In addition, the composite z-score in assay [15] was 0.0412; in assay [16] it was -0.0403; in [17], -0.0553; in assay [18], -0.472; in assay [19] it was 0.469; in [20] it was 1.04. Also, the z-score in [4] is 0.0673 (inactive); in assay [12], -0.838.

Turning to `Cc1ccc(S[C@]2(C(=O)NCCCN(C)C)CC(=O)N(Cc3cc(C(F)(F)F)cc(C(F)(F)F)c3)[C@@H]2c2ccc(CO)cc2I)cc1`, the composite z-score in assay [1] is -0.0355; in [2], 0.703; in assay [3], 0.879; in assay [5] it was -0.833; in assay [6], -2.21; in assay [7], -1.18. Moreover, the composite z-score in [8] was -1.71; in assay [9], -1.53; in assay [10], 0.835; in [11] it was -0.0139; in assay [13] it was -0.664; in assay [14] it was 0.325. For the same compound, the composite z-score stood at 0.764 in assay [15]; 0.299 in assay [16]; 0.242 in [17]; 1.73 in assay [18]; 0.215 in [19]; 0.0119 in assay [20]. Also, the z-score is -0.0675 (inactive) in assay [4] and -2.1 in assay [12].
